TDP43 rescue = qHTS of TDP-43 Inhibitors; TDP-43 expressing yeast growth rescue, BacTiter-Glo, 24 h; Potency, µM (series often up to 46.1 µM), without a hit: at the highest dose growth rescue (activation), hits mostly activators; 410,000 compounds, 1.8% hits; further: % of control where 0% means no effect; nearly all actives have a fitted effect of over 50% in size
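Cell-based yeast growth screen: TDP-43 expression induced in galactose, inoculum OD600=0.02 after raffinose pregrowth to mid-log. Read-out BacTiter-Glo luminescence at 24 hr, 30 deg C; inhibition of toxicity seen as signal increase.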
Abeta rescue = qHTS for compounds that reverse cellular toxicity of Amyloid beta (A-beta) peptide in yeast: Primary Screen | yeast expressing A-beta42, growth rescue, OD600, 48 h; response scale: 0% DMSO, 100% iron-clioquinol control | Potency, µM (series often up to 46.1 µM), most hits filed as activators | 410,000 compounds, 0.063% hits; further: nearly all actives have a fitted effect of over 55% in size
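Growth rescue measured by 600 nm absorbance after 48 h yeast culture at 30 C with compound. Values normalized between DMSO and an equimolar ferric chloride plus clioquinol control.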
FUS suppressor = qHTS for Suppressors of FUS Proteinopathy: Primary screen using FUS-linked yeast assay; S. cerevisiae FUS-expressing, growth rescue, OD600, 24 h; Potency, µM (highest dose often 76.6 µM), most hits filed as activators; 390,000 compounds, 0.24% hits; AID 1347120, 2019;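 further: plate controls were DMSO vehicle for no effect and reference control for full effect; nearly all actives have a fitted effect of over 55% in size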
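Toxicity suppression screen in FUS-yeast. Cells induced with 2% galactose, starting OD 0.005, treated 24hr at 30C with compounds at multiple final concentrations; growth by OD600.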
aSyn rescue = qHTS of alpha-syn Inhibitors | Yeast expressing alpha-synuclein, growth rescue, BacTiter-Glo, 24 h | Potency, µM (doses to about 46.1 µM), without a hit: top-dose growth rescue (activation), actives largely listed as activators | 370,000 compounds, 0.14% hits | AID 652106, 2013; further: % of control where 0% means no effect; nearly all actives have a fitted effect of over 65% in size
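Screening used galactose-induced yeast with toxic alpha-synuclein levels, exposed to compound for 24 hr at 30 deg C. Cell growth, read with BacTiter-Glo luminescence, gave the measured signal.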
Numbers without * were called inactive; i = inactive; ? = inconclusive; . = no result shown; [ ] = remark or other dose. Only some compounds are listed: those with a hit (about 2.1% of all), similar ones and a draw of the others. The call rests on the fitted dose curve; in most records, active means well fitted curve in the direction sought with a large enough effect; inconclusive means small, poorly fitted or top-dose-only effect, or another doubt; inactive means no such curve, though single readings can be large; an effect the other way counts as inactive or inconclusive. Potency means the concentration at half of the fitted maximal effect.

SMILES	TDP43 rescue	Abeta rescue	FUS suppressor	aSyn rescue
O=C(O)c1cc2cc(Oc3ccccc3)ccc2[nH]1	18µM*	i	i	-5%
FC(F)(F)c1cc(CNC2CCC23CCCCC3)ccc1Cl (stereo not given)	.	.	i	.
CN(CCC#N)c1ccc(/C=C/c2ccnc3ccccc23)cc1	.	.	.	-15%
c1csc(Cn2c(-c3cccs3)nc3ccccc32)c1	13µM*	i	i	-16%
Cc1ccc2nc(-c3cccc(N)c3)oc2c1	-11%	i	i	-24%
O=C(COC(=O)c1ccc2ncsc2c1)Nc1cccc(Cl)c1	?	i	.	-9%
COc1ccc([C@H]2CC(=O)C=C(c3ccc(SC)cc3)C2)cc1OC	0%	i	i	1%
Nc1cccc2cccnc12	.	.	.	-6%
COc1ccc(N2CCN(C(=O)c3ccc(N(C)S(=O)(=O)c4ccc(OC)cc4)cc3)CC2)cc1	24%	i	?	21%
O=C(CN1CCN(c2nc(-c3ccccc3)cs2)CC1)Nc1ccc(Cl)cc1	.	.	i	.
O=C(c1cc(=O)c2cc(Cl)ccc2o1)N(Cc1ccccc1)C1CCS(=O)(=O)C1 (stereo not given)	21%	i	i	.
CC1Cc2ccccc2N1C(=O)/C=C/c1cccc(F)c1 (stereo not given)	20µM*	i	i	6%
C=C1C=C(C(F)F)n2ncc(C(=O)Nc3ccc(Br)cc3C(F)(F)F)c2N1	.	.	.	-15%
COc1ccc(CCNC(=O)c2cc3ccccn3n2)cc1	.	.	i	.
O=C(c1cc(-c2ccco2)on1)N1CCCc2ccccc21	6%	i	35µM*	-2%
CCOC(=O)c1ccc2[nH]c3c(c2c1)CCCC3	25µM*	i	i	-2%
Cc1ccc(S(=O)(=O)N2CCC(c3nc4ccccc4o3)CC2)s1	.	.	i	.
CCN(CC)c1nc(N)c2c(N)n(-c3ccccc3C)c(=S)c(C#N)c2c1C#N	13%	i	28µM*	0%
COc1ccc(CNC(=O)CCCN2C(=O)CSc3c2c(C)nn3-c2ccccc2)cc1	22µM*	i	i	.
Fc1c(F)c(F)c(N/N=C/c2c[nH]c3ccccc23)c(F)c1F	?	i	i	-37%
COc1ccccc1CNC(=O)Cn1cc2c(n1)-c1c(oc(C(=O)N3CCOCC3)c1C)CC2	?	i	i	.
O=S(=O)(c1ccc2nc(Nc3ccc(Br)cc3F)ccc2c1)N1CCCCC1	16%	i	i	.
CCn1c(=NC(=O)CSC(C)=O)sc2cc(OC)ccc21	14µM*	?	i	4%
COc1ccc(-c2csc(C(O)c3ccc(F)cc3)n2)cc1OC (stereo not given)	22µM*	i	i	13%
O=C(Cc1ccccc1)NC1CCCc2c1cnn2-c1ccc(F)cc1F (stereo not given)	.	.	i	.
SMILES	TDP43 rescue	Abeta rescue	FUS suppressor	aSyn rescue
Cc1cc(Cl)ccc1NNC(=O)CCc1ccccc1	13µM*	i	i	10%
CCCCn1c(=O)c(-c2ccccc2)c(O)c2ccccc21	18µM*	i	i	0%
COc1ccc([N+](=O)[O-])cc1NC(=O)C(C)OC(=O)C1CCCC1 (stereo not given)	27%	i	i	-3%
CCOC(=O)c1cc(C)n(CCc2ccccc2)c1C	8%	i	i	-9%
O=C(c1ccc(F)cc1)C(CN1CCOCC1)c1ccccc1 (stereo not given)	18µM*	i	.	5%
COC(=O)C[C@@H]1CC[C@@H]2[C@H](COc3ccc(NC(=O)c4cccc(OC)c4)cc3C(=O)N2C)O1	.	.	i	.
CCOc1ccc(NC(=O)COC(=O)c2ccccc2OCC(=O)N(C)C)cc1	.	.	.	-3%
c1ccc(OCc2nnc(SCc3nc4ccccc4[nH]3)n2-c2ccccc2)cc1	.	.	i	.
COC(=O)c1ccc(NC(=O)N2CCc3c([nH]c4ccccc34)C2c2ccc(C)cc2)cc1 (stereo not given)	3%	i	?	.
O=C(COC(=O)c1ccc([N+](=O)[O-])o1)Nc1ccc(N2CCOCC2)cc1	?	i	i	-21%
CCc1cccc(NC(=O)CCc2c(C)nc3c(c2C)c(=O)n(C)c(=O)n3C)c1	-14%	i	?	.
Cc1ccc(NC(=O)c2ccc(CS(=O)(=O)Cc3ccccc3C)o2)c(C)c1	.	.	i	.
O=C(NC(=S)NCc1ccccc1)c1cccc(Cl)c1	16µM*	i	i	1%
CC(=O)N(c1ccc(Cl)cc1)c1cn(C(C)=O)c2ccccc12	20µM*	i	i	12%
CC(=O)/C(=N/Nc1cccc(Cl)c1)N1CCOCC1	18µM*	i	i	12%
CCC(C)NC(=O)c1ccc2c(c1)N=C(C)c1cc(C)ccc1S2 (stereo not given)	-9%	i	?	.
COc1ccc(/C(N)=N/OC(=O)c2cccs2)cc1	16µM*	i	i	-60%
CCOC(=O)C(=Cc1cc(=O)c(OC)co1)C(=O)OCC	13µM*	i	i	8%
Nc1ccc2cccnc2c1	.	.	.	1%
C=CCn1c(O)c(N=NC(=S)Nc2cccc(OC)c2)c2ccccc21	16µM*	?	i	22µM*
CC(C)Nc1nc(-c2ccccc2CO)c2sccc2n1	?	i	i	-21%
COC(=O)[C@]12C[C@H](CC(=O)N3CCC(c4ccccc4)CC3)C(=O)N(Cc3ccccc3)C1=C[C@H](COCc1ccccc1)O[C@@H]2C	.	.	13µM*	.
COc1cc(OC)cc(C(=O)NCc2ccc3c(c2)CCN3C(=O)c2ccccc2)c1	-13%	i	?	.
O=C(NC(=S)NNC(=O)c1ccco1)c1ccc(Br)cc1	3.5µM*	i	i	?
CN(C)/[N+]([O-])=N/Oc1cc(F)c([N+](=O)[O-])cc1[N+](=O)[O-]	.	.	.	-23%
SMILES	TDP43 rescue	Abeta rescue	FUS suppressor	aSyn rescue
COc1ccc(S(=O)(=O)NCCc2csc(-c3ccc(F)cc3)n2)cc1	16µM*	i	i	.
CC1CCN(C(=O)c2cc3c(=O)n(C)c4ccccc4c3s2)CC1	0%	i	i	.
Cc1cccc(NC(=O)CSCC(=O)N(C)CCOc2ccc(Cl)cc2)c1	13µM*	i	i	-2%
Cc1ccc(C(C)C)c(OCC(=O)Nn2c(C)nc3ccccc3c2=O)c1	14µM*	i	i	5%
CCOC(=O)c1ccc(N2CCN(c3cc(C)ccc3C)CC2)c(NC(=O)Nc2ccccc2)c1	2%	i	i	.
Cc1ccc(-c2nnn(CC(=O)N(CC3CCCO3)C(C(=O)NC3CCCC3)c3ccc(F)cc3)n2)o1 (stereo not given)	7%	i	i	1%
COc1ccc(-c2cc(C(F)(F)F)c3c(=O)n(-c4ccccc4)[nH]c3n2)cc1	8.9µM*	i	i	.
Cc1ccc(C(=O)O/N=C(\N)c2ccc(Br)cc2)cc1	4µM*	i	.	-24%
O=C(COc1ccccc1)Nc1nnc(-c2ccccc2)o1	?	?	i	20µM*

Bioassay records from PubChem.
